NR2F2 inh – NR2F2 (human) inhibition, primary screen; HEK293T NGFI-A luciferase reporter, luminescence; inhibition, % at 8.6 µM; actives 0.7% (n = 370,000);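 active = inhibition above a per-plate cutoff, mean inhibition of test wells between control levels plus 3 SD, cut at about 38% in these data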;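 also: cells cotransfected with COUP-TFII expression vector driving the NGFI-A reporter; 0% = median of COUP-TF2 test wells and 100% = reporter-only cells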
SRC1 inh – inhibitors of human steroid receptor coactivator 1 (SRC1); HEK293 GAL4-SRC1 luciferase reporter, luminescence; Q15788; inhibition, % at 3.6 µM; actives 0.12% (n = 360,000);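 active = inhibition above the campaign mean plus 3 SD, with each screening campaign given its own cutoff, cut at about 60% in these data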;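 also: 0% = DMSO treated cells and 100% = gossypol at 36 µM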
Target sequence (Q15788 whole entry, looked up, the tested form may be a part): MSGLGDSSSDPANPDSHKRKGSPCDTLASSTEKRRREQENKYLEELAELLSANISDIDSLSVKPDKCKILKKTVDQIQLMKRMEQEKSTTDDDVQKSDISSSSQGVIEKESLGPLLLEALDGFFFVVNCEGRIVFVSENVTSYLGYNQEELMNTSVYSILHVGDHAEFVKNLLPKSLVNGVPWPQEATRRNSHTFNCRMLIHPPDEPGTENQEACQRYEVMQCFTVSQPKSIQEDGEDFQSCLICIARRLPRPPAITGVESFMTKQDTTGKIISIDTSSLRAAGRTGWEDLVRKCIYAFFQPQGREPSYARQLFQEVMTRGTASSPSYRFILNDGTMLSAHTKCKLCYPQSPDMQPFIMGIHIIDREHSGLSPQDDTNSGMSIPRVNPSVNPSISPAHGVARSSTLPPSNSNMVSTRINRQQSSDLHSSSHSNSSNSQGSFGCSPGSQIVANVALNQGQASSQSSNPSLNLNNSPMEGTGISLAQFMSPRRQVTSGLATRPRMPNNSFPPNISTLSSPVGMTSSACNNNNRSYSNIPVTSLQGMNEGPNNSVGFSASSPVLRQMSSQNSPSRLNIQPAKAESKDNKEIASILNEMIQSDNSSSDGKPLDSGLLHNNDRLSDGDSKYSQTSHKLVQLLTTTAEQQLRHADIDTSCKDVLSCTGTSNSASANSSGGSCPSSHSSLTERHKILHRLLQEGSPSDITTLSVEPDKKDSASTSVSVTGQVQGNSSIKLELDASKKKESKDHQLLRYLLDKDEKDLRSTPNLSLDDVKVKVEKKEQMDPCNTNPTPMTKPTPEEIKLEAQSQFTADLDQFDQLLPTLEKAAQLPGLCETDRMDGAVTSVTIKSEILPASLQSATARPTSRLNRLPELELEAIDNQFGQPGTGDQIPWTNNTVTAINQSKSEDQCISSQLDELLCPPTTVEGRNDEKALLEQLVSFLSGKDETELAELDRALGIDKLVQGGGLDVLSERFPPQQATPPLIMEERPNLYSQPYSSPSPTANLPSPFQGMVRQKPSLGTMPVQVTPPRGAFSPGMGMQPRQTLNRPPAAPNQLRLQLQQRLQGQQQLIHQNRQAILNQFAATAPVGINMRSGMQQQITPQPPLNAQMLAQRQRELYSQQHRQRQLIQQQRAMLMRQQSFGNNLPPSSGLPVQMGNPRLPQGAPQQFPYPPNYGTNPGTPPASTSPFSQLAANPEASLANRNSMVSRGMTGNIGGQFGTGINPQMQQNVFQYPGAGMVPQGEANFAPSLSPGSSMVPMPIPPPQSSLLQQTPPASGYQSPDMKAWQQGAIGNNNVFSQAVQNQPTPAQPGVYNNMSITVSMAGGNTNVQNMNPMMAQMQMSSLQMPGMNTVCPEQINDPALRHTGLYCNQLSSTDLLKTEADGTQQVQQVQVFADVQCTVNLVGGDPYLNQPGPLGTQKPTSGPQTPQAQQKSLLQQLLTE
SRC2 inh – human SRC2 (NCOA2) inhibition; Q15596; HEK293 GAL4-SRC2 luciferase reporter, luminescence; inhibition, % at 9 µM; actives 0.17% (n = 370,000);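 active = inhibition above the mean inhibition of all tested compounds plus 3 SD, set per campaign, cut at about 52% in these data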;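 also: 0% = DMSO treated cells and 100% = cells given Gossypol at 36 µM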
LRH-1 inv ag – NR5A2 inverse agonism in reporter assay; actives 0.13% (n = 360,000); HEK293T StAR-luciferase reporter, LRH-1 transfected, 24 h; AID 602396; inhibition, % at 3.6 µM;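 active = inhibition above the mean inhibition of all tested compounds plus 3 SD, cut at about 73% in these data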;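 also: 0% = DMSO wells and 100% = reporter-only cells lacking LRH-1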
Gli-Sufu block – Gli-Sufu pathway antagonism | Sufu-KO-LIGHT fibroblasts, Gli luciferase reporter luminescence | inhibition, % at 5 µM | actives 0.74% (n = 340,000) | AID 588413;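 active = inhibition above about 55%, limit read from the data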;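 also: 0% = DMSO-treated cells and 100% = wells with medium but no cells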
SRC3 inh – human NCOA3 inhibition | Q9Y6Q9 | AID 588352 | inhibition, % at 3.6 µM | HEK293 GAL4-SRC3 luciferase reporter, luminescence | actives 0.17% (n = 360,000);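 active = inhibition above a per-campaign cutoff, the mean of all compounds plus 3 SD, cut at about 60% in these data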;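 also: 0% = DMSO-treated cells and 100% = gossypol-treated cells at 36 µM; higher means less SRC3-driven luciferase light from the GAL4 reporter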
Gli antag conf – Gli-SUFU antagonism confirmation, single concentration. shares compounds with Gli-Sufu block. Sufu-KO-LIGHT cells, Gli luciferase reporter, luminescence. inhibition, % at 5 µM. actives 40% (n = 2,500). AID 602428;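 active = mean inhibition at 5 µM reaching about 45%, limit read from the data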;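 also: plate controls were DMSO-treated cells for no effect and wells lacking cells for full effect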
SufuKO cytotox – cytotoxic in Gli-SUFU antagonist counter-screen | shares compounds with Gli-Sufu block | Sufu-KO-LIGHT cells cytotoxicity, ATP luminescence | cytotoxicity, % at 5 µM | actives 32% (n = 2,500) | AID 651994;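 active = mean cytotoxicity at 5 µM above about 25%, limit read from the data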;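 also: cells exposed to compound overnight for roughly 16 to 18 hours; plate controls were DMSO wells with cells for no effect and medium without cells for full effect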
Wnt3a counter – inhibits Wnt3a reporter, counter-screen for Gli-SUFU antagonists; shares compounds with Gli-Sufu block; Wnt-LIGHT cells, Wnt3a-driven luciferase reporter, luminescence; AID 651995; actives 20% (n = 2,500); inhibition, % at 6.25 µM;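 active = mean inhibition above about 25%, limit read from the data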
* marks the source's active call; other numbers are inactive results; · = not tested or not shown. Only some compounds are listed: those with a hit (about 1.2% of all), similar ones and a draw of the others.

SMILES	NR2F2 inh	SRC1 inh	SRC2 inh	LRH-1 inv ag	Gli-Sufu block	SRC3 inh	Gli antag conf	SufuKO cytotox	Wnt3a counter
CCCCNC(=O)C1CCN(S(=O)(=O)c2ccc3c(c2)CC(C)N3C(=O)C2CC2)CC1 (stereo not drawn)	-11	-23	-2	0	94*	1	16	6	-16
CN(CCCNC(=O)c1nn(C)c2c1CS(=O)(=O)c1ccccc1-2)Cc1ccccc1	2	-6	-24	10	20	-27	·	·	·
COc1ccc(C(C(=O)NC2CCCC2)N(C(=O)c2ccoc2C)c2ccc(C)cc2)cc1 (stereo not drawn)	3	12	5	4	-15	14	·	·	·
CCOc1ccc(OCC)c(S(=O)(=O)NCCOC23CC4CC(CC(C4)C2)C3)c1	37	11	25	10	52	32	23	31*	8
O=C(NCCCN1CCOCC1)c1ccc(S(=O)(=O)Nc2ccccc2F)cc1	0	8	9	2	90*	6	14	2	-20
O=C(Nc1ccc(NC(=O)c2cc3ccccc3o2)cc1)c1ccc2c(c1)OCCO2	-2	17	-1	9	52	8	61*	2	88*
O=C(NC1CCN(Cc2ccccc2)C1)c1cc(COc2ccc(F)cc2F)on1 (stereo not drawn)	-4	-11	-24	-9	33	-2	·	·	·
O=C(c1ccc(=O)[nH]n1)N1CCN(S(=O)(=O)c2ccc3ccccc3c2)CC1	-15	2	6	1	63*	-12	14	1	-8
C/C(=N\NC(=O)c1ccc(Cl)c(Cl)c1)c1ccccn1	-3	1	-23	-9	54	2	·	·	·
O=C(NC1CCCC1)[C@@H]1CCCN1C(=O)[C@@H](NC(=O)N1CCOCC1)c1ccccc1	-4	·	-1	·	·	·	·	·	·
O=C(NCc1ccccc1)[C@H]1CCCN1C(=O)[C@H]1CCCN1C(=O)c1cccc2ccccc12	19	·	-1	·	·	·	·	·	·
CC[C@]12c3[nH]c4cc(CCC(=O)N(C)C)ccc4c3CCN1C(=O)[C@@H](CC(=O)NC/C=C(\C)CCC=C(C)C)C[C@@H]2C(=O)N1CCN(C(=O)C2CC2)CC1	-12	-13	-10	-11	53	-1	54*	29*	-23
COc1cc(NC(=O)c2cc3ccccc3cc2OC)ccc1NC(=O)c1cccs1	-17	8	20	22	57*	33	35	16	-71
COc1ccc(C)cc1Nc1n[n+](-c2ccccc2)c(-c2cc(OC)c(OC)cc2Br)s1	12	12	1	-3	10	-18	·	·	·
CS(=O)(=O)N1CCCC(C(=O)N2CCc3ccccc3C2)C1 (stereo not drawn)	0	-33	5	-11	55	-2	20	12	-29
CC(=O)C1(C(=O)NC2CCCC2)CC(c2ccccc2C(F)(F)F)=NO1 (stereo not drawn)	-10	·	9	·	·	·	·	·	·
CCn1c(=O)n(CC)c2cc(N3CCCC3)c(NC(=O)c3ccc(C)c([N+](=O)[O-])c3)cc21	3	15	0	18	51	-55	53*	35*	7
CCCc1cc(=O)oc2cc(C)cc(OCC(=O)O)c12	-2	-5	30	26	100*	-13	5	-5	-9
COC(=O)c1ccc2nc(-c3cccc(Cl)c3)c(Cc3ccccc3C(F)(F)F)n2c1	-18	·	-35	·	·	·	·	·	·
O=C(NC1CCCC1)[C@@H]1CCCN1C(=O)[C@@H](NS(=O)(=O)c1ccc(F)cc1F)c1ccccc1	17	·	-1	·	·	·	·	·	·
O=C1COc2ccc(S(=O)(=O)CCC(=O)N3CCN(c4cccc(Cl)c4)CC3)cc2N1	4	-11	-2	-18	43	-2	·	·	·
CCc1nc(N)nc(N)c1-c1ccc(N(C)Cc2ccccc2)c([N+](=O)[O-])c1	11	50	7	52	63*	42	49*	21	17
C[C@@H]1COc2cc(NCCCN3CCOCC3)ccc2S(=O)(=O)N1	11	·	-1	·	·	·	·	·	·
CC(=O)c1c(C)[nH]c(C(=O)OCC(=O)Nc2cc(Cl)ccc2[N+](=O)[O-])c1C	-12	-18	21	32	5	18	·	·	·
CC1CCN(Cc2c(C(=O)N/N=C/c3ccccc3O)nnn2-c2nonc2N)CC1	10	29	8	-7	52	48	62*	23	27*
SMILES	NR2F2 inh	SRC1 inh	SRC2 inh	LRH-1 inv ag	Gli-Sufu block	SRC3 inh	Gli antag conf	SufuKO cytotox	Wnt3a counter
CC1(Cc2ccc(Cl)cc2)C(=O)Nc2ccc(-c3cccnc3)cc21 (stereo not drawn)	35	59	50	19	·	57	·	·	·
CCNc1nc(OCCNS(=O)(=O)c2cc(C)ccc2C)nc(N(C)C)n1	9	4	-4	9	3	-21	·	·	·
O=C(CCc1ccccc1)N[C@H]1[C@H](OCc2ccccc2)CCC[C@@]12C(=O)N(Cc1ccccc1)c1ccc(-c3ccccn3)cc12	-5	·	7	·	·	·	·	·	·
COc1nc(NCCC2=CCCCC2)nc(OC)n1	0	-10	-39	-15	99*	7	18	3	-20
Cc1cc(NC(=O)CSc2nc3c([nH]c4ccccc43)c(=O)n2-c2ccccc2F)no1	-4	-12	9	15	58*	-26	56*	23	19
COc1ccc(N2CCN(C3CCCN(S(=O)(=O)c4ccc(C)cc4C)C3)CC2)cc1 (stereo not drawn)	36	-12	37	-3	60*	-7	21	7	-17
S=C(Nc1ccc(I)cc1)OC1CCC12CCC(c1ccccc1)CC2 (stereo not drawn)	-22	·	0	·	·	·	·	·	·
CN(Cc1nc2ccccc2c(=O)[nH]1)Cc1nc2ccsc2c(=O)[nH]1	7	0	-8	-5	62*	-1	31	12	39*
CCCCCCCCN1C(=O)N2Cc3ccccc3C2CS1(=O)=O (stereo not drawn)	-11	·	11	·	·	·	·	·	·
COC(=O)c1cc(S(=O)(=O)NCC2CCN(C(=O)C(=O)c3cccs3)CC2)cs1	6	·	14	·	·	·	·	·	·
Cc1ccccc1NC(=O)Cc1c[nH]c2ccccc12	29	-2	1	-2	55*	-12	18	18	-37
COCCCN=C1NN=C(c2cc(C)n(-c3ccccc3F)c2C)CS1	5	-42	-53	-113	38	-31	·	·	·
O=C(N[C@H](C(=O)N1CCC[C@H]1C(=O)NCc1ccccc1)C1CCCCC1)c1ccccc1	-10	·	-17	·	·	·	·	·	·
Cc1ccc(NC(=O)CSc2n[nH]c(-c3ccco3)n2)cc1	-1	3	-4	14	1	15	·	·	·

High-throughput results as filed in PubChem BioAssay.
